# Data reported in the supplement of paper PMC3545927.
# The list shows a part of the results. How many sequences the whole screen found active is unknown.
# B1: HC2231 (peptide)
# chain: CAEVVTSTDVAGNASASA
# B2: HC1260 (peptide)
# chain: CAASSSASQLAGNASASA
# B3: HC2027 (peptide)
# chain: CAVVFCSMSYAGNASASA
# B4: FS-2308 (peptide)
# chain: CARSLRDLMEAGNASASA
# B5: FS-1800 (peptide)
# chain: CARVCRDLMDAGNASASA
# B6: FS-1803 (peptide)
# chain: CARVSKDVEDAGNASASA
# B7: HC2031 (peptide)
# chain: CAVVDCSMSYAGNASASA
# B8: HC1049 (peptide)
# chain: CAGLSTLPGNAGNASASA
# B9: FS-3043 (peptide)
# chain: CARQRRQVWKAGNASASA
# B10: FS-2363 (peptide)
# chain: CARQRKSVNAAGNASASA
# B11: FS-2364 (peptide)
# chain: CARQRRCLPQAGNASASA
# B12: FS-2367 (peptide)
# chain: CARQRRTVGQAGNASASA
# B13: FS-2172 (peptide)
# chain: CARQRKESETAGNASASA
# B14: FS-1915 (peptide)
# chain: CARQARFSSQAGNASASA
# B15: FS-2224 (peptide)
# chain: CARQARAVPQAGNASASA
# B16: FS-2466 (peptide)
# chain: CARTMKSVNAAGNASASA
# B17: FS-2582 (peptide)
# chain: CARQARHYHQAGNASASA
# B18: HC340 (peptide)
# chain: CAIAYFSMVGAGNASASA
# B19: HC1333 (peptide)
# chain: CAAELATRSFAGNASASA
# B20: HC1327 (peptide)
# chain: CAVVLTESTLAGNASASA
# B21: HC1301 (peptide)
# chain: CAFAQALPVWAGNASASA
# B22: HC672 (peptide)
# chain: CAWRLLAPITAGNASASA
# B23: HC802 (peptide)
# chain: CARTITTGSPAGNASASA
# B24: HC1636 (peptide)
# chain: CARTKLKLTPAGNASASA
# B25: FS-2527 (peptide)
# chain: CARTKRTPGPAGNASASA
# B26: FS-1870 (peptide)
# chain: CARTKRQIPHAGNASASA
# B27: FS-2830 (peptide)
# chain: CARTKRTRRPAGNASASA
# B28: FS-1795 (peptide)
# chain: CARSVRLGGPAGNASASA
# B29: FS-2824 (peptide)
# chain: CARTKRAQSPAGNASASA
# B30: HC1230 (peptide)
# chain: CAPLLREEVSAGNASASA
# B31: HC1902 (peptide)
# chain: CATTPCSQSWAGNASASA
# B32: HC1876 (peptide)
# chain: CATTGCSGSWAGNASASA
# B33: FS-535 (peptide)
# chain: CAHFSRQKRSAGNASASA
# B34: FS-480 (peptide)
# chain: CAQPSRQKRSAGNASASA
# B35: FS-670 (peptide)
# chain: CAKDSRQKRSAGNASASA
# B36: FS-723 (peptide)
# chain: CASPSGQKRSAGNASASA
# B37: HC110 (peptide)
# chain: CAVVCCRMSYAGNASASA
# B38: HC2095 (peptide)
# chain: CAVVCCSMSHAGNASASA
# B39: HC831 (peptide)
# chain: CAARLVVLATAGNASASA
# B40: FS-1063 (peptide)
# chain: CARHHRFPRAAGNASASA
# B41: FS-690 (peptide)
# chain: CAMASRFPRAAGNASASA
# B42: FS-2022 (peptide)
# chain: CARHHRGRGGAGNASASA
# B43: HC1475 (peptide)
# chain: CAKSKKTPMGAGNASASA
# Biological target: furin, P09958
# Experiment: furin cleavage Z-score vs untreated control; higher = more cleavage, active = 3.5 or more, inactive = 1 or less, 8 variable residues between constant flanks
# In short: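 Sequencing of released DNA, tagged with adapters by PCR, gave read counts used as abundance. That DNA was freed when purified furin cut N-terminally bead-bound 8-mer peptides fused to a cDNA oligonucleotide, in 0.01 ml reactions at 1:10 enzyme:substrate in 50 mM HEPES pH 7.5 with CaCl2 and NaCl, lasting 7.5, 15 or 30 min. The cleavage Z-score was the lowess-adjusted log count versus furin-free reactions, scaled by median absolute deviation.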
# Sequence of furin, P09958 (P09958 whole entry): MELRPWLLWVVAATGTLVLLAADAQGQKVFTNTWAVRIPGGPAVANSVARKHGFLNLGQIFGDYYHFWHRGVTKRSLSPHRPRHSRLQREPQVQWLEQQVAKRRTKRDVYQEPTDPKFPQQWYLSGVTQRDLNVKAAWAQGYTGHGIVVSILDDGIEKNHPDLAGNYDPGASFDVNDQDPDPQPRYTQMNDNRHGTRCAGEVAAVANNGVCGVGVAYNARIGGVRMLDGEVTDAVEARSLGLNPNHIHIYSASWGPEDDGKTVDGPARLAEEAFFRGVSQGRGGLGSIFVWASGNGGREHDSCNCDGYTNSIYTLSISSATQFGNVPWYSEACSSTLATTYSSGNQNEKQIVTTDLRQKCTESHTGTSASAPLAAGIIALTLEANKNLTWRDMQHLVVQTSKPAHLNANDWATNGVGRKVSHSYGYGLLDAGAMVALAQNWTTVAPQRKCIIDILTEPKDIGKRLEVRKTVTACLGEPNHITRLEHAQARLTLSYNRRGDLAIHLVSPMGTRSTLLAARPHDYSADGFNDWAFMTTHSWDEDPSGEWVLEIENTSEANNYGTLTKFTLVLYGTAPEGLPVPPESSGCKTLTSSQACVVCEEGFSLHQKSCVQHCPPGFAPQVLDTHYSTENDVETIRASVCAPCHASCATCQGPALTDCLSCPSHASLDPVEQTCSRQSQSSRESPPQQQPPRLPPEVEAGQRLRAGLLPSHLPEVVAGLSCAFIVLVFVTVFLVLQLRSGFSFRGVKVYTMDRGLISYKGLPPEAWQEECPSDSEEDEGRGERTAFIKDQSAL
Sequence,furin cleavage Z-score (7.5 min),furin cleavage Z-score (15 min),furin cleavage Z-score (30 min)
B1,-0.548 (inactive),0.743 (inactive),-0.721 (inactive)
B2,1.48,0.251 (inactive),0.48 (inactive)
B3,1.89,0.607 (inactive),-0.194 (inactive)
B4,0.906 (inactive),1.52,1.89
B5,4.33 (active),7.74 (active),7.6 (active)
B6,0.222 (inactive),-0.204 (inactive),-0.557 (inactive)
B7,-1.66 (inactive),-0.65 (inactive),-0.452 (inactive)
B8,0.578 (inactive),-0.00394 (inactive),0.293 (inactive)
B9,2.63,5.18 (active),6.07 (active)
B10,1.57,3.81 (active),4.35 (active)
B11,-0.0379 (inactive),0.942 (inactive),2.63
B12,6.93 (active),8.06 (active),7.82 (active)
B13,-0.961 (inactive),-0.283 (inactive),-0.371 (inactive)
B14,-1.25 (inactive),-0.103 (inactive),0.0874 (inactive)
B15,3.01,5.06 (active),5.46 (active)
B16,1.07,2.56,0.0466 (inactive)
B17,0.232 (inactive),1.85,2.09
B18,-0.888 (inactive),-0.599 (inactive),0.982 (inactive)
B19,2.09,0.0816 (inactive),1.22
B20,0.79 (inactive),0.145 (inactive),0.957 (inactive)
B21,-1.52 (inactive),0.477 (inactive),-2.4 (inactive)
B22,-1.21 (inactive),-0.661 (inactive),-0.636 (inactive)

Sequence,furin cleavage Z-score (7.5 min),furin cleavage Z-score (15 min),furin cleavage Z-score (30 min)
B23,-0.428 (inactive),-0.048 (inactive),0.343 (inactive)
B24,-0.273 (inactive),-0.712 (inactive),0.0379 (inactive)
B25,5.68 (active),6.29 (active),6.29 (active)
B26,7.68 (active),12 (active),8.92 (active)
B27,0.799 (inactive),1.15,0.99 (inactive)
B28,0.0283 (inactive),0.734 (inactive),-1.33 (inactive)
B29,6.65 (active),6.74 (active),5.31 (active)
B30,0.0348 (inactive),-0.15 (inactive),-1.63 (inactive)
B31,-0.685 (inactive),-1.5 (inactive),-0.222 (inactive)
B32,-1.5 (inactive),-0.493 (inactive),0.42 (inactive)
B33,8.68 (active),10.7 (active),8.57 (active)
B34,11.2 (active),11.3 (active),7.7 (active)
B35,10.3 (active),10.5 (active),7.97 (active)
B36,0.144 (inactive),0.828 (inactive),0.312 (inactive)
B37,0.397 (inactive),0.763 (inactive),0.409 (inactive)
B38,-0.191 (inactive),0.171 (inactive),0.0466 (inactive)
B39,-1.24 (inactive),-1.13 (inactive),-0.8 (inactive)
B40,12.2 (active),10.7 (active),8.91 (active)
B41,11.5 (active),11.7 (active),9.44 (active)
B42,-0.128 (inactive),0.955 (inactive),-0.479 (inactive)
B43,1.44,0.854 (inactive),-0.61 (inactive)
